Laboratory results reported in PubChem BioAssay AID1851 (National Center for Advancing Translational Sciences (NCATS), 2009).
In all, about 16,000 compounds went through this assay and about 5,800 (36%) were called active. Roughly 23% stayed inconclusive and do not appear here. This is one part of the list. Unmarked numbers belong to inactive results. The call rests on the fitted dose curve; in most records, active means well fitted curve in the direction sought with a large enough effect; inconclusive means small, poorly fitted or top-dose-only effect, or effect the other way; inactive means no such curve, though single readings can be large or run the other way.

Target: Cytochrome P450 2C19 (Homo sapiens) (UniProt P33261)
Assay: Cytochrome panel assay with activity outcomes
Conditions: recombinant CYP, pro-luciferin dealkylation, luminescence, p450-cyp2c19; series mostly up to 57.1 µM
On the % scale 0 is the no-effect control and ±100 the full control effect.

Sequence of Cytochrome P450 2C19 (Homo sapiens) (P33261 whole entry, looked up): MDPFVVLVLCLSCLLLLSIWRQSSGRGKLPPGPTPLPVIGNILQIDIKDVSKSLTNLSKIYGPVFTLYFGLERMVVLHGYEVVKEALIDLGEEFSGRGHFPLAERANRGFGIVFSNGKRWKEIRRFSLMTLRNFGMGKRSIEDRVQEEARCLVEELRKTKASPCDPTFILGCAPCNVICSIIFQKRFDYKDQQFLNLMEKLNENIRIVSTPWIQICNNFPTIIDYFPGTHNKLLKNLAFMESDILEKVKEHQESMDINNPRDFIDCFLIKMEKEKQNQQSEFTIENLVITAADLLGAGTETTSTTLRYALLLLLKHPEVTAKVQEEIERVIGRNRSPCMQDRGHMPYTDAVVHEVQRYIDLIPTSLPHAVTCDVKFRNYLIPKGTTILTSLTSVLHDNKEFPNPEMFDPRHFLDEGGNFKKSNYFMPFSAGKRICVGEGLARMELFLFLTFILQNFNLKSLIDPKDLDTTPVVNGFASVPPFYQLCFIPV

| Structure (SMILES) | AC50 | activity, negative = inhibition |
| --- | --- | --- |
| Cc1nn(C)c(Oc2cccc(Cl)c2)c1C=O | 6.31 µM (active) | – |
| Cc1cc(Cl)ccc1Oc1ncnc2oc(-c3ccccc3)cc12 | 1.12 µM (active) | – |
| COc1ccc(NC(=O)N2CC[C@@]3(CCCN(C(=O)c4cccn4C)C3)C2)cc1 | inactive | – |
| CC(=O)Nc1ccc(OC[C@@H](O)CNC(C)C)cc1 | inactive | – |
| O=C(NCc1ccc2c(c1)OCO2)C1CC(c2cccc(Br)c2)=NO1 (stereo not drawn) | 11.2 µM (active) | – |
| CC1CC(C)CN(C(=O)CNS(=O)(=O)c2ccc(Br)s2)C1 (stereo not drawn) | 4.47 µM (active) | – |
| CCN(CC)C(=O)C(=O)N/N=C/c1cccc(Br)c1 | 22.4 µM (active) | – |
| CC(=O)NCCNc1nc(-c2ccccc2C(F)(F)F)nc2ccccc12 | inactive | – |
| N[C@@H](Cc1ccc(O)c(O)c1)C(=O)O | inactive | – |
| CO[C@H]1COC(=O)C/C=C\[C@H](C)COC(=O)[C@@H](OCc2ccccc2)/C=C\[C@@H]1C | – | -37% [at 11.4 µM] |
| Nc1ccccc1SCc1csc(-c2ccc(Cl)cc2)n1 | 0.501 µM (active) | – |
| Cc1ccc(S(=O)(=O)NC(=O)NN2C[C@H]3CCC[C@@H]3C2)cc1 | – | -36.1% [at 25.6 µM] |
| COc1ccc2cc(CCC(C)=O)ccc2c1 | – | -42.2% [at 25.6 µM] |
| COCCNc1nc(-c2ccc(C(=O)N(C)C)cc2)nc2ccccc12 | inactive | – |
| COc1ccc(/C(C)=N/NC(=O)c2ccc(N(C)C)cc2)cc1 | inactive | – |
| Cc1cnn(-c2cc(N/N=C/c3ccccc3F)ncn2)c1 | inactive | – |
| C[C@@H](C(=O)NCCc1c[nH]c2ccccc12)[C@@H]1C[C@@]1(C)[C@@H](NC(=O)OCc1ccccc1)c1ccccc1 | 0.794 µM (active) | – |
| CN(C)C(=O)c1ccc(-c2cncnc2NC2CCNCC2)cc1 | inactive | – |
| C=CCn1c(SCC(=O)N2CCc3ccccc3C2)nc2ccccc2c1=O | 1.58 µM (active) | – |
| COc1ccc([N+](=O)[O-])cc1N(CC(O)CN(CC(C)C)CC(C)C)S(=O)(=O)c1ccccc1 (stereo not drawn) | 6.31 µM (active) | – |

| Structure (SMILES) | AC50 | activity, negative = inhibition |
| --- | --- | --- |
| COc1ccc(Nc2nc(N)nc(CSc3n[nH]c(-c4ccccc4)n3)n2)cc1 | 10 µM (active) | – |
| CCC(C#CCN1CCCCC1)(CC)OCCC#N | 14.1 µM (active) | – |
| Cc1cccc(OC(=O)CN2C(=O)C3C4CCC(C4)C3C2=O)c1C (stereo not drawn) | 3.98 µM (active) | – |
| O=C(Nc1ccc2c(c1)OCCO2)c1cc2sccc2n1Cc1ccc(F)cc1 | 1 µM (active) | – |
| N[C@H](Cc1ccc(Cl)cc1)C(=O)O | inactive | – |
| Cc1cccc(OCCCCCn2ccnc2)c1 | 0.0398 µM (active) | – |
| N#Cc1c(-c2ccc(Cl)cc2)nc2n(c1=O)CCCS2 | 7.94 µM (active) | – |
| COCCN1C(=O)c2ccccc2C(C(=O)Nc2ccc3c(c2)OCCO3)C1c1ccc(F)cc1 (stereo not drawn) | 28.2 µM (active) | – |
| CN1CCCC[C@@H]1CCN1c2ccccc2Sc2ccc(S(C)=O)cc21 (stereo partly drawn) | inactive | – |
| COc1ccc(-n2c(=O)c(-c3ccc(F)cc3)nc3cnc(N4CCOCC4)nc32)cc1 | inactive | – |
| O=C1C2CCCN2C(c2ccccc2F)N1c1ccc(Cl)cc1 (stereo not drawn) | 25.1 µM (active) | – |
| Cc1cccc(NC(=O)CSc2nc(-c3ccccc3)c(C#N)c(=O)[nH]2)c1C | 14.1 µM (active) | – |
| O=C(Nc1cccnc1)c1ccc(COc2cc(Cl)ccc2Cl)o1 | 2.51 µM (active) | – |
| CC(C)Cn1c(N)c(C(=O)CSc2ccc3c(c2)OCCO3)c(=O)n(C)c1=O | 2.51 µM (active) | – |
| COc1cc(/C=C(/C#N)c2nc3ccccc3[nH]2)ccc1Oc1ncccc1[N+](=O)[O-] | 3.98 µM (active) | – |
| Cc1ccc(Sc2c([N+](=O)[O-])ncn2C)cc1 | 25.1 µM (active) | – |
| CCOC(=S)NC(=O)c1sc2ccccc2c1Cl | 3.16 µM (active) | – |
| CCCCc1[nH]c(=O)c(C#N)c2c1CCCC2 | inactive | – |
| NC(=S)c1ccc[n+]([C@@H]2O[C@@H](COP(=O)([O-])OP(=O)(O)OC[C@@H]3O[C@@H](n4cnc5c(N)ncnc54)[C@@H](OP(=O)(O)O)[C@H]3O)[C@@H](O)[C@H]2O)c1 | inactive | – |
| COC(=O)[C@H](C)NC(=O)[C@@H](C)CO | – | 35.5% [at 11.4 µM] |

| Structure (SMILES) | AC50 | activity, negative = inhibition |
| --- | --- | --- |
| CCOC(=O)N1CCN(CC(=O)c2ccc3c(c2)CCN3)CC1 | 14.1 µM (active) | – |
| Cc1cc(N=Cc2c(CO)cnc(C)c2O)c(N=Cc2c(CO)cnc(C)c2O)cc1C.[Zn] | – | -22.1% [at 11.4 µM] |
| CCNc1ncc2nc(-c3ccc(F)cc3)c(=O)n(CCOC)c2n1 | inactive | – |
| Nc1nc(NCCc2ccc(O)cc2)nc2nc(-c3ccco3)nn12 | inactive | – |
| COc1ccc(C(OCCN2CCC[C@@H](C(=O)O)C2)(c2ccc(OC)cc2)c2ccc(OC)cc2)cc1 | inactive | – |
| CCN(CC)CCNC(=O)c1cc(S(C)(=O)=O)ccc1OC | inactive | – |
| O=C(O)[C@H](CCc1ccccn1)c1ccccc1 | – | 9.85% [at 11.4 µM] |
| CCCCNC(=O)NC1C(NC(=O)NCCCC)N(C)C(=O)N1C (stereo not drawn) | inactive | – |
| Cc1noc(C)c1-c1nccc(N(C)Cc2ccco2)n1 | 1 µM (active) | – |
| O=C(NCCCN1CCN(Cc2ccccc2)CC1)C1CCN(S(=O)(=O)N2CCCC2)CC1 | inactive | – |
| CC1=N[C@@](C)(COC(=O)[C@]2(C)N[C@](C)(CO)CO2)COC1=O | – | 40.4% [at 11.4 µM] |
| CCO/C(C)=N/n1c2nc3ccccc3nc2c2c(=O)n(CC(C)C)c(C)nc21 | inactive | – |
| CCC(=O)N[C@@H]1CCc2cccc(OC)c2C1 | inactive | – |
| CCOc1ccc(-n2c(SCC(=O)Nc3ccc(OC)cc3OC)nc3c(c2=O)SCC3)cc1 | 5.01 µM (active) | – |
| Cc1cc(Cc2cc(C)cc(C(C)(C)C)c2O)c(O)c(Cc2cc(C)cc(C(C)(C)C)c2O)c1 | 3.16 µM (active) | – |
| CCC/C=C(\CCC)C(NS(=O)(=O)c1ccc(Cl)cc1)c1ccc(C(=O)OC)cc1 (stereo not drawn) | 1.58 µM (active) | – |
| CC[C@]1(O)C[C@@H]2CN(CCc3c([nH]c4ccccc34)[C@](C(=O)OC)(c3cc4c(cc3OC)N(C=O)[C@H]3[C@@](O)(C(=O)OC)[C@H](C(=O)OC)[C@@]5(CC)C=CCN6CC[C@]43[C@H]65)C2)C1 | inactive | – |
| CCOc1ccc(CCNC(=O)C2CCN(S(=O)(=O)CC)CC2)cc1OCC | inactive | – |
